Calls of active or inactive are those of the source.
Tests used:
[1] = compound effects on lung adenocarcinoma cell viability – A549, calcein-AM fluorescence, 48 h, basal, profiling panel (AID 1162); conditions: higher = more signal; also: test concentration not given here
[2] = compound effects on differentiated 3T3-L1 adipocyte viability – cell-based, 3T3-L1 adipocytes, calcein-AM fluorescence, 48 h, basal, profiling panel (AID 1163); conditions: 3T3-L1 adipocytes viability, higher = more signal; also: test concentration not given here
[3] = compound effects on hepatocellular carcinoma cell viability – HepG2, calcein-AM fluorescence, 48 h, basal, profiling panel (AID 1164); conditions: higher = more signal; also: test concentration not given here
[4] = compound effects on multiple myeloma cell viability – MM1S, calcein-AM fluorescence, 48 h, basal, profiling panel (AID 1165); conditions: higher = more signal; also: test concentration not given here
[5] = calcein-AM signal in unstimulated myeloma cells – cell-based, calcein-AM fluorescence, 48 h, PK04 Diversity Set, profiling panel (AID 1166); conditions: RPMI8226 myeloma viability, higher = more signal;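 also: cells grown under basal conditions without added stimulus; test concentration not given here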
[6] = JC-1 mitochondrial signal, unstimulated HepG2 cells – cell-based, JC-1 fluorescence, 24 h, 100 nL compound, profiling panel (AID 1167); conditions: HepG2 mitochondrial potential, higher = more signal; also: test concentration not given here
[7] = JC-1 mitochondrial signal, unstimulated adipocytes – cell-based, JC-1 fluorescence, 3T3-L1 adipocytes, 24 h, 100 nL compound, profiling panel (AID 1168); conditions: JC-1 mitochondrial fluorescence, higher = more signal, called active from +8 up or from −8 down; also: test concentration not given here
[8] = JC-1 mitochondrial signal, unstimulated myeloma cells – cell-based, JC-1 fluorescence, RPMI8226, 24 h, 100 nL compound, profiling panel (AID 1169); conditions: JC-1 mitochondrial potential fluorescence, higher = more signal; also: test concentration not given here
[9] = JC-1 mitochondrial signal, unstimulated MM1S myeloma – cell-based, JC-1 fluorescence, 24 h, 100 nL compound, profiling panel (AID 1170); conditions: MM1S mitochondrial potential, higher = more signal; also: test concentration not given here
[10] = resazurin metabolic signal in A549 cells – cell-based, resazurin fluorescence, 24 h, PK04 Diversity Set, profiling panel (AID 1171); conditions: A549 viability, higher = more signal, called active from +8 up or from −8 down; also: test concentration not given here
[11] = resazurin metabolic signal in HepG2 cells – cell-based, resazurin fluorescence, 24 h, PK04 Diversity Set, profiling panel (AID 1172); conditions: HepG2 viability, higher = more signal; also: test concentration not given here
[12] = budding yeast growth changes without added modifier – OD600, strain BY4716, 24 h, basal condition, primary screen (AID 1173); conditions: S. cerevisiae BY4716 growth, OD600, 24 h; higher = more signal, called active from +8 up or from −8 down
[13] = viability profiling in MM1S myeloma cells – cell-based, resazurin fluorescence, basal, 24 h, PK04 Diversity Set, profiling panel (AID 1174); conditions: higher = more signal, called active from +8 up or from −8 down; also: test concentration not given here
[14] = target: Dihydroorotate dehydrogenase (quinone), mitochondrial (Plasmodium falciparum (isolate 3D7)) (UniProt Q08210); assay: inhibition of P. falciparum DHODH – biochemical, C-terminal His tag, absorbance 600 nm, primary screen (AID 1175); conditions: PfDHODH enzyme, DCIP absorbance 600 nm; higher = more signal, called active from +8 up or from −8 down;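 also: recombinant parasite enzyme with a five histidine tag at its C terminus; test concentration not given here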
[15] = growth modulation of vineyard yeast isolate – strain RM11-1a, OD600, basal, 24 h, primary screen (AID 1177);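 also: cultures grown under basal conditions with no added stressor; test concentration not given here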; conditions: S. cerevisiae RM11-1a growth, OD600, 24 h; higher = more signal, called active from +8 up or from −8 down
[16] = growth of efflux-deficient E. coli DRC39 – strain DRC39, OD650, 24 h, E. coli filamentation inducers, primary screen (AID 1178);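 also: growth measured as culture turbidity by optical density at 650 nm; test concentration not given here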; conditions: E. coli DRC39 acrAB, higher = more signal, called active from +8 up or from −8 down
[17] = growth of efflux-deficient E. coli DRC39 – strain DRC39, OD650, 48 h, E. coli filamentation inducers, primary screen (AID 1179);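 also: screen aims at cell division blockers that make cells filament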; conditions: E. coli DRC39 delta-acrAB growth, higher = more signal, called active from +8 up or from −8 down
[18] = viability profiling in RPMI8226 myeloma cells – cell-based, resazurin fluorescence, basal, 24 h, PK04 Diversity Set, profiling panel (AID 1180); conditions: higher = more signal;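 also: RPMI8826 multiple myeloma cell line at 5000 cells per well; test concentration not given here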
[19] = target: E3 ubiquitin-protein ligase XIAP (Homo sapiens) (UniProt P98170); assay: small molecules binding XIAP protein – biophysical, small-molecule microarray, fluorescence 635 nm, primary screen (AID 1181); conditions: higher = more signal;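 also: score merges 667 nm emission and signal to noise over triplicate slides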
Sequence of E3 ubiquitin-protein ligase XIAP (Homo sapiens) (P98170 whole entry, looked up): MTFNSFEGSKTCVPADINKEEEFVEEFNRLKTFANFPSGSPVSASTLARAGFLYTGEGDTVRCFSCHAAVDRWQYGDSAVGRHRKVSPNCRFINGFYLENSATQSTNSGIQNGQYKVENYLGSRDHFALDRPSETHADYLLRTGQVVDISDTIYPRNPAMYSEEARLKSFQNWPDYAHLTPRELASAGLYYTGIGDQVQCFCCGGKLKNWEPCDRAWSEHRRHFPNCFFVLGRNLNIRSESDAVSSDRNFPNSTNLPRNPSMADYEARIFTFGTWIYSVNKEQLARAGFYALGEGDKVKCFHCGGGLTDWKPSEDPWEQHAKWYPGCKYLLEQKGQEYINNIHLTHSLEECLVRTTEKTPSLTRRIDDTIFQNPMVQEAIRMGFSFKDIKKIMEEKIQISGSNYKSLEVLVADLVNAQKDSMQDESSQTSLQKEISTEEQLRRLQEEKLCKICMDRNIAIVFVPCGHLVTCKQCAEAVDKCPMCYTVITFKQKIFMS

Sequence of Dihydroorotate dehydrogenase (quinone), mitochondrial (Plasmodium falciparum (isolate 3D7)) (Q08210 whole entry, looked up): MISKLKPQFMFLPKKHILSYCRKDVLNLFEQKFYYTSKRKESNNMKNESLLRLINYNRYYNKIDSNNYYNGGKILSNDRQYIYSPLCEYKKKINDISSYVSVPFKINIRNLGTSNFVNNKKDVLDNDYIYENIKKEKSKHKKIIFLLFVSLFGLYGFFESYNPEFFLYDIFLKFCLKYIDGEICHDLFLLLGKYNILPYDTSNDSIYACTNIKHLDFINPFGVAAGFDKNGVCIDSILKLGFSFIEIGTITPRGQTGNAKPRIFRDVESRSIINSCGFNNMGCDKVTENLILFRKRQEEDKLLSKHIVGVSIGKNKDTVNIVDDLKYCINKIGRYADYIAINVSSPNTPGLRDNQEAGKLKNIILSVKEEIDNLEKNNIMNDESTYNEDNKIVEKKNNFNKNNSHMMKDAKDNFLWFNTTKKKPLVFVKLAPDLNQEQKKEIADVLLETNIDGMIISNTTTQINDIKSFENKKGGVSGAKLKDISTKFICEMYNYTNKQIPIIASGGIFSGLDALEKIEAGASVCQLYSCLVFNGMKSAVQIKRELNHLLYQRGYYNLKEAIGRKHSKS

Structure (SMILES)	z-score [1]	z-score [2]	z-score [3]	z-score [4]	z-score [5]	z-score [6]	z-score [7]	z-score [8]	z-score [9]	z-score [10]	z-score [11]	z-score [12]	z-score [13]	composite z-score [14]	z-score [15]	z-score [16]	z-score [17]	z-score [18]	composite z-score [19]
CN1C2C=C(c3ccc(CO)cc3)C(C3C(=O)N(C(N)=O)C(=O)C32)C1c1cccs1 (stereo unspecified)	0.555	1.64	-0.542	0.31	1.07	0.171	0.497 (inactive)	-0.21	0.491	0.567 (inactive)	0.935	-1.28 (inactive)	1.05 (inactive)	0.683 (inactive)	1.19 (inactive)	1.09 (inactive)	0.798 (inactive)	0.898	-0.337
[N-]=[N+]=NCc1ccccc1C[C@]1(C(N)=O)N=C(c2ccc(OCCCO)cc2)O[C@H]1c1ccccc1CN=[N+]=[N-]	-0.633	1.76	-1.35	-2.19	-3.71	1.89	0.575 (inactive)	-0.937	-0.621	-1.97 (inactive)	-0.668	-3.26 (inactive)	-1.04 (inactive)	-2.42 (inactive)	-3.31 (inactive)	2.63 (inactive)	0.258 (inactive)	-1.46	0.0685
COCCOC(=O)N1C(=O)[C@@]2(c3cc(C#CCNC(N)=O)ccc31)[C@H](c1ccc(OCCO)cc1)N1[C@H](c3ccccc3)[C@H](c3ccccc3)OC(=O)[C@H]1[C@@H]2C(=O)N1CCCCCCC1	0.118	1.97	-0.164	-0.115	0.269	-0.411	-3.07 (inactive)	-0.659	-1.11	0.643 (inactive)	0.377	1.52 (inactive)	1.2 (inactive)	0.0238 (inactive)	2 (inactive)	-0.132 (inactive)	0.538 (inactive)	1.41	-0.0559
CO[C@H]1O[C@H](CO)[C@@H](OC(=O)Nc2ccc(Oc3ccccc3)cc2)[C@H](OC(=O)Nc2ccccc2-c2ccccc2)[C@H]1OC(=O)Nc1ccccc1-c1ccccc1	-4.22	1.59	-4.47	-3.39	-4.01	-1.37	1.64 (inactive)	-0.646	-1.81	-4.85 (inactive)	-2.96	1.94 (inactive)	-3.97 (inactive)	-0.326 (inactive)	4.09 (inactive)	0.275 (inactive)	-0.534 (inactive)	-2.5	0.344
C=CC[C@@]1(C(=O)N2CCOCC2)N=C(c2ccc(OCCCO)cc2)O[C@@H]1c1ccccc1	0.429	1.9	-0.55	-0.0274	-0.624	0.13	1.09 (inactive)	-0.357	0.216	1.85 (inactive)	0.781	-1.69 (inactive)	1.1 (inactive)	0.702 (inactive)	1.45 (inactive)	0.788 (inactive)	-0.0676 (inactive)	1.02	-0.167
O=C(NCc1ccccc1)[C@@]1(CCS(=O)(=O)c2ccccc2)COC(c2ccc(OCCCO)cc2)=N1	1.29	0.897	-0.0721	-2.26	-0.256	1.61	1.11 (inactive)	-0.263	-0.944	-0.335 (inactive)	0.929	0.0648 (inactive)	-0.12 (inactive)	-0.297 (inactive)	1.52 (inactive)	2.95 (inactive)	1.9 (inactive)	-0.0092	0.272
COC(=O)C[C@H]1O[C@]2(C(=O)N(C)c3ccccc32)[C@@H](C)[C@@H]1[Si](C)(C)c1ccc(OC)cc1	-0.437	2.54	-0.125	-0.128	-2.98	0.441	1.24 (inactive)	-0.636	1.05	-0.767 (inactive)	-0.0652	-4.08 (inactive)	0.504 (inactive)	0.939 (inactive)	-1.41 (inactive)	2.5 (inactive)	0.871 (inactive)	0.452	0.0942
CCOC(=O)C[C@H]1[C@H](OC(=O)c2ccccc2-c2ccccc2)[C@@H](NC(=O)C2CCCCC2)c2cc(OCCCO)ccc2N1C(=O)c1ccccc1	-0.675	1.22	-0.294	-0.402	-1.33	3.59	0.75 (inactive)	-0.545	0.109	-0.0403 (inactive)	-0.206	-0.686 (inactive)	0.609 (inactive)	0.684 (inactive)	1.33 (inactive)	2.32 (inactive)	1.37 (inactive)	0.737	-0.0351
C[C@@H]1CC[C@H]2C(=O)N3CCC[C@H]3C(=O)N2[C@H]1c1ccc(Br)cc1	1.09	-0.0296	0.0327	0.517	0.0262	0.412	1.02 (inactive)	-0.167	0.324	0.673 (inactive)	1.55	-0.654 (inactive)	0.864 (inactive)	0.238 (inactive)	0.393 (inactive)	0.898 (inactive)	0.8 (inactive)	0.506	-0.193

Source: PubChem BioAssay
